The values below come from ChEMBL document CHEMBL2218924, “A broad activity screen in support of a chemogenomic map for kinase signalling research and drug discovery” (Biochem J, 2013).

Each structure is given as a SMILES string.

Assay [1] addresses Dual specificity mitogen-activated protein kinase kinase 1 (Homo sapiens) (UniProt Q02750). The conditions noted are these: at 1 µM.
For assay [2] the target is unchanged. The conditions noted are these: at 10 µM.
Assay [3] deals with Maternal embryonic leucine zipper kinase (Homo sapiens) (UniProt Q14680). The following applies: at 1 µM.
Assay [4] shares this target. The conditions noted are these: at 10 µM.
The target in assay [5] is Misshapen-like kinase 1 (Homo sapiens) (UniProt Q8N4C8). The following applies: at 1 µM.
For assay [6] the target is unchanged. The conditions noted are these: at 10 µM.
The target of assay [7] is T1, Dual specificity mitogen-activated protein kinase kinase 7 (Homo sapiens) (UniProt O14733).
T1 sequence (whole entry): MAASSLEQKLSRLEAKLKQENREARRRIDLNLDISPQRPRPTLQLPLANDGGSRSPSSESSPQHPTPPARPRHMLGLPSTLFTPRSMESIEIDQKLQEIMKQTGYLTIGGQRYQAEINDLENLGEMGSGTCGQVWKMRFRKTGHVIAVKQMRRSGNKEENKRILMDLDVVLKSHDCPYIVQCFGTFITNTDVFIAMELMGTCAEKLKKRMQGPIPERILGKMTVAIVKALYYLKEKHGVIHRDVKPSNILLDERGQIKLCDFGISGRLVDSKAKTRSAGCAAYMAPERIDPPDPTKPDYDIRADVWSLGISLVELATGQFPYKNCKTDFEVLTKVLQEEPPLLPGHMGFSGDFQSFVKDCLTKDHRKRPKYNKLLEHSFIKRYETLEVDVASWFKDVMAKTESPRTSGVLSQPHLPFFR
The following applies: at 1 µM.

Assay [8] addresses T1, Dual specificity mitogen-activated protein kinase kinase 7 (Homo sapiens). The conditions noted are these: at 10 µM.
In assay [9] the target is T2, Dual specificity mitogen-activated protein kinase kinase 6 (Homo sapiens) (UniProt P52564).
T2 sequence (whole entry): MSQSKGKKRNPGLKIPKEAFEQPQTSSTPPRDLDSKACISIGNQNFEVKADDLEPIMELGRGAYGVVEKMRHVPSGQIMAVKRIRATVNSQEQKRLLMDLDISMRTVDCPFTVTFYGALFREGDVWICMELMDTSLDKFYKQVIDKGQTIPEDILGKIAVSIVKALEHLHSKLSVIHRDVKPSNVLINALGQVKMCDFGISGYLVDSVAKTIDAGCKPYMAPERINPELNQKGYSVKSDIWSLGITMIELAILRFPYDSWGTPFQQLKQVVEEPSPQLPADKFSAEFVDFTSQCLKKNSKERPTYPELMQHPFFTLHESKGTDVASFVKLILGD
The conditions noted are these: at 1 µM.

The target of assay [10] is T2, Dual specificity mitogen-activated protein kinase kinase 6 (Homo sapiens). The conditions noted are these: at 10 µM.

Maternal embryonic leucine zipper kinase (Homo sapiens), sequence (Q14680 whole entry, looked up): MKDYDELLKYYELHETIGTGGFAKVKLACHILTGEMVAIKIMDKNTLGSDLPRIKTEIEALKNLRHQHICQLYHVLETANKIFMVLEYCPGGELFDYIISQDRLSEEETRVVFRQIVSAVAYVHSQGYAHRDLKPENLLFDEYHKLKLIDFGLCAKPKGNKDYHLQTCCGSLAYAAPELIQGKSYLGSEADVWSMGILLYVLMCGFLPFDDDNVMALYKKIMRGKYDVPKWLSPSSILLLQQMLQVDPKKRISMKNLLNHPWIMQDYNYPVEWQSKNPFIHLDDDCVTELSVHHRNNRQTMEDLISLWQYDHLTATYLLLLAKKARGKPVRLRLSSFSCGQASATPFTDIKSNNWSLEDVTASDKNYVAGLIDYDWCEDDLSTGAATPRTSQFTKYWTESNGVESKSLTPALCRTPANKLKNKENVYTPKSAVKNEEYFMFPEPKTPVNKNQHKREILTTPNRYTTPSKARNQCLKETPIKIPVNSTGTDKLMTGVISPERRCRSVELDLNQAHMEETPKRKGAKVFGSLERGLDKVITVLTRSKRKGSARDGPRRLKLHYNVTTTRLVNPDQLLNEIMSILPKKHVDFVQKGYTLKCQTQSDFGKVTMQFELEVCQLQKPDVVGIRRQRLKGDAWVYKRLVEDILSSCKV
Dual specificity mitogen-activated protein kinase kinase 1 (Homo sapiens), sequence (Q02750 whole entry): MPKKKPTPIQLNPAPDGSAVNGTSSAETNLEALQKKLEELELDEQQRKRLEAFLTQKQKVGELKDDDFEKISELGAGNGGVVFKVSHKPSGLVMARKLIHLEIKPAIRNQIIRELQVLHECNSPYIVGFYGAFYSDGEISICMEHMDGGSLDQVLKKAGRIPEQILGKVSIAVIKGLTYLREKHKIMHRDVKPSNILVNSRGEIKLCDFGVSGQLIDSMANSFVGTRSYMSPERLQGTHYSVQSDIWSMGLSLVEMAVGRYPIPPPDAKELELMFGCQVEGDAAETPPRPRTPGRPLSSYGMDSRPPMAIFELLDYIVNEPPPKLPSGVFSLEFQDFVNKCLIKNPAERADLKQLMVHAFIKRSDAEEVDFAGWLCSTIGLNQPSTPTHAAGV
Misshapen-like kinase 1 (Homo sapiens), sequence (Q8N4C8 whole entry, looked up): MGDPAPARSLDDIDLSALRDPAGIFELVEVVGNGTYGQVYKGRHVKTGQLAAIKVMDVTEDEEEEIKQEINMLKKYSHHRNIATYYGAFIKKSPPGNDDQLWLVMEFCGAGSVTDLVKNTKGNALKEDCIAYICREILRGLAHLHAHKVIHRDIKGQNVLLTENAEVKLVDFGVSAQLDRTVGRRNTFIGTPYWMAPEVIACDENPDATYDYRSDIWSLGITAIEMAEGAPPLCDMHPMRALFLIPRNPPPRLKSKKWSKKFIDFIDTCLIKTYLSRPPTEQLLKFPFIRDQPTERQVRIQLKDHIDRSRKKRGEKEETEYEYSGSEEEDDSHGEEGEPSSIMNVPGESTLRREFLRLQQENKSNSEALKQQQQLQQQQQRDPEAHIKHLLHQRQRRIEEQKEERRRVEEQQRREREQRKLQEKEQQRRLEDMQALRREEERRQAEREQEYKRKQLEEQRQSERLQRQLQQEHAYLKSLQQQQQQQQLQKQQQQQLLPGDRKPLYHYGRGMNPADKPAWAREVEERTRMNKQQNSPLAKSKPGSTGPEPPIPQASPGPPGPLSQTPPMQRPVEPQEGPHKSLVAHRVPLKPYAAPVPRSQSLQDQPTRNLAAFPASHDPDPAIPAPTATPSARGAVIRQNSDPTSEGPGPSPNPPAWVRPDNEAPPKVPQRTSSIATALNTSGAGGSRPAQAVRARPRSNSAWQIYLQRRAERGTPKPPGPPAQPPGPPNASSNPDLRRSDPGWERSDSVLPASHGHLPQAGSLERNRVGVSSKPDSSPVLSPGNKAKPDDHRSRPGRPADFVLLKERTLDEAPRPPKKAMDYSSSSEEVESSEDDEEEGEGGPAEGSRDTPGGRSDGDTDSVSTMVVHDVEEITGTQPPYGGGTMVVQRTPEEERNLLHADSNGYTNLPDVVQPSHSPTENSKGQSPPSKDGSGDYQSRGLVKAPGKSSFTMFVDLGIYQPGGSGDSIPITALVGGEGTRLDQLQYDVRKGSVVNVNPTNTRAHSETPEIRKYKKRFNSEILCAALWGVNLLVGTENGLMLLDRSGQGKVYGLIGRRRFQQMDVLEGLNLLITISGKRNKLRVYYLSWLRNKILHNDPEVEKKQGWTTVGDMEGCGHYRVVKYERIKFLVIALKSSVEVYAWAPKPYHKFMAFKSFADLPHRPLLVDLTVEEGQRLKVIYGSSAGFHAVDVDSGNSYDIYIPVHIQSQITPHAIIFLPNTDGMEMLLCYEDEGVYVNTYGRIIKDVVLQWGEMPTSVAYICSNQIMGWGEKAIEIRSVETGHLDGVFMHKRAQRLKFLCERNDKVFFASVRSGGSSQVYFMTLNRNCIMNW

Turning to `COc1ccc2c(c1)/C(=C/c1cnc[nH]1)C(=O)N2`, the residual activity in [1] came to 62%; in [2], 11%; in [3], 24%; in [4] it was 3%; in assay [5], 68%; in [6], 14%. Besides, the residual activity in assay [7] is 71%; in [8] it was 16%.

For the molecule `C[S+]([O-])c1ccc(-c2nc(-c3ccc(F)cc3)c(-c3ccncc3)[nH]2)cc1` (stereo unspecified), the residual activity in assay [1] came to 113%; in [2], 110%; in assay [3] it was 107%; in assay [4], 84%; in [5], 112%; in [6], 63%. In addition, the residual activity in assay [9] worked out at 43%; in assay [10], 3%; in [7] it was 86%; in assay [8], 68%.

Take `O=C1c2ccccc2-c2nc3nnnn3nc21`: the residual activity was determined as 67% in [3]; 33% in [4]; 105% in assay [5]; 107% in [6]; 116% in assay [10]; 66% in [7]. The residual activity in assay [8] was found to be 39%.

On to `CCn1cnc2c(Nc3cccc(Cl)c3)nc(N[C@@H]3CCCC[C@@H]3N)nc21`, for which the residual activity in [1] was found to be 87%; in assay [2] it was 25%; in [3] it was 59%; in [4], 18%; in assay [6], 80%; in [9], 99%. The results for the residual activity in assay [10], in assay [7] and in [8] were 78%, 86% and 91%, respectively.

For `O=c1[nH]c2ccccc2n1C1CCN(Cc2ccc(-c3nc4cc5[nH]cnc5cc4nc3-c3ccccc3)cc2)CC1`, the residual activity came to 127% in assay [1]; 62% in assay [2]; 94% in assay [3]; 65% in assay [4]; 97% in [5]; 80% in [6]. Besides, the residual activity stood at 80% in assay [9], 90% in [10], 112% in [7] and 112% in [8].

For the molecule `CC(C)(C)c1cc(C=C(C#N)C#N)cc(Br)c1O`, the residual activity is 113% in assay [1]; 96% in [2]; 122% in assay [5]; 113% in assay [6]; 115% in [10]; 102% in [8].

As for `N/C(=N\[N+](=O)[O-])N/N=C\c1ccc(-c2cccc([N+](=O)[O-])c2)o1`, the residual activity in assay [3] amounted to 92%; in assay [4], 85%; in assay [5] it was 99%; in [6] it was 78%; in assay [9] it was 88%; in [10], 83%.

Consider `COc1cc2ncnc(Nc3ccc(OCc4ccccc4)cc3)c2cc1OC`, for which the residual activity in assay [1] is 115%; in assay [2], 84%; in assay [3] it was 79%; in assay [4], 77%; in assay [5] it was 87%; in [6], 71%. Further, the residual activity is 90% in [9], 87% in [10], 102% in assay [7] and 85% in assay [8].

On to `COc1ccc2c(c[n+](C)c3c4cc5c(cc4ccc23)OCO5)c1OC`, for which the residual activity is 125% in assay [1]; 119% in assay [2]; 84% in assay [3]; 31% in assay [4]; 97% in assay [5]; 75% in [6]. Also, the residual activity in assay [10] came out at 130%; in [7], 110%; in assay [8], 71%.

As to `CC(C)[C@H](CO)Nc1nc(Nc2cccc(Cl)c2)c2ncn(C(C)C)c2n1`, the residual activity in [3] was determined as 66%; in assay [4], 18%; in assay [9], 97%; in [10], 64%; in assay [7], 75%.

For `COC(=O)[C@@]1(O)C[C@H]2O[C@]1(C)n1c3ccccc3c3c4c(c5c6ccccc6n2c5c31)C(=O)NC4`, the residual activity in assay [3] is 1%; in assay [4] it was -1%; in assay [5], 0%; in assay [6], 1%; in [7] it was 7%; in [8], 0%.

For the molecule `CCc1nc(-c2ccc(OC)cc2)[nH]c1-c1ccncc1`, the residual activity in assay [4] was 65%.

As for `O=[N+]([O-])/C=C/c1ccc2c(c1)OCO2`, the residual activity in assay [1] turned out to be 127%; in assay [2], 120%; in assay [3] it was 78%; in assay [4] it was 84%; in assay [5], 97%; in assay [6], 82%. The residual activity turned out to be 85% in [9], 103% in assay [10], 112% in assay [7] and 84% in assay [8].

Take `O=C1NC(=O)c2c1c1c3ccccc3n3c1c1c2c2ccccc2n1C1CCC3O1`: the residual activity in [1] was determined as 40%; in [2], 51%; in assay [3], 55%; in assay [4] it was 72%; in assay [5], 86%; in assay [6] it was 71%. The residual activity in assay [9] is 27%; in [10], 10%; in [7], 100%; in assay [8], 98%.

`COc1cc(OC)c(/C=C2\C(=O)Nc3ccccc32)c(OC)c1`: the residual activity in assay [3] worked out at 104%; in [4] it was 77%; in [5], 105%; in [6], 50%; in [9] it was 105%; in assay [10], 87%. Moreover, the values for the residual activity in assay [7] and in [8] were 98% and 96%, respectively.

As for `c1cc(-c2cnn3cc(-c4ccc(OCCN5CCCCC5)cc4)cnc23)ccn1`, the residual activity in assay [1] is 123%; in assay [2], 117%; in [3], 5%; in [4], -1%; in [5], 59%; in [6] it was 13%.

For the molecule `O=C1Nc2ccc3ncsc3c2/C1=C/c1c[nH]cn1`, the residual activity in assay [1] was 15%; in assay [2], 1%; in [3], 6%; in [4], 1%; in [5], 27%; in assay [6] it was 6%. Besides, the residual activity was -1% in assay [9], 1% in assay [10], 43% in [7] and 12% in assay [8].
